# Experimental data reported in ChEMBL document CHEMBL3988442, “University of Dundee, Small-Polar-MMV Screening Library” (2021).
# For some of these results: Results with a measured potency or affinity are listed apart.
# How the values were obtained:
# Set-up in all cases: scale not given: direction of the effect not stated beside the values
# [1] = target: Protein translocase subunit SecA (Escherichia coli (strain K12)) (UniProt P10408); assay: Assay to Identify E. coli SecA ATPase Inhibitors; type: functional; settings: 30 µM
# Protein translocase subunit SecA (Escherichia coli (strain K12)), sequence (P10408 whole entry): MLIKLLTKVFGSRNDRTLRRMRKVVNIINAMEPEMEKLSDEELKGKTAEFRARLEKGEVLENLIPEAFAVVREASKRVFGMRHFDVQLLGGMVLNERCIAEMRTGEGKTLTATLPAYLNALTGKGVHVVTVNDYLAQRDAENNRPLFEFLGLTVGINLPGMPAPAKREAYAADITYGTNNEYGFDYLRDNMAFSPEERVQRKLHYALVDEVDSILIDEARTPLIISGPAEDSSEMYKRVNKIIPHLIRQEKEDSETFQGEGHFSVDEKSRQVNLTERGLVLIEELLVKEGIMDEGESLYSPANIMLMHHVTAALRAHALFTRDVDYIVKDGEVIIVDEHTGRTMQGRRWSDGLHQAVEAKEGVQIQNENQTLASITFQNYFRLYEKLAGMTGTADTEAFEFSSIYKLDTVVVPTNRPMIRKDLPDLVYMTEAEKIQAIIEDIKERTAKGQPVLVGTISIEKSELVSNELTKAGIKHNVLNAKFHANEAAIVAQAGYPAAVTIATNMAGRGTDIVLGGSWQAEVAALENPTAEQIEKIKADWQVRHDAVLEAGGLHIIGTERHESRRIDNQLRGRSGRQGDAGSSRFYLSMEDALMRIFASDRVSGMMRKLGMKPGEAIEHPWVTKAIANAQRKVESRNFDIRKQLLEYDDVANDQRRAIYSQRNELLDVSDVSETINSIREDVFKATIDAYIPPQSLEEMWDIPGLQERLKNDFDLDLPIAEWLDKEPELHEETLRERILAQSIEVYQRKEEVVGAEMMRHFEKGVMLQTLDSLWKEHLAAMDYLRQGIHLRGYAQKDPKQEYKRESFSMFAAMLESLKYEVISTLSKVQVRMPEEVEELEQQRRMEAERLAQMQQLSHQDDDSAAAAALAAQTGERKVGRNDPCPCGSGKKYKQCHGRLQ
# [2] = target: T1, Ubiquitin-activating enzyme e1, putative (Leishmania donovani (strain BPK282A1)) (UniProt E9BSI1); assay: Leishmania donovani Ubiquitin Activating Enzyme (LdE1); type: functional; settings: 30 µM
# T1 sequence (whole entry): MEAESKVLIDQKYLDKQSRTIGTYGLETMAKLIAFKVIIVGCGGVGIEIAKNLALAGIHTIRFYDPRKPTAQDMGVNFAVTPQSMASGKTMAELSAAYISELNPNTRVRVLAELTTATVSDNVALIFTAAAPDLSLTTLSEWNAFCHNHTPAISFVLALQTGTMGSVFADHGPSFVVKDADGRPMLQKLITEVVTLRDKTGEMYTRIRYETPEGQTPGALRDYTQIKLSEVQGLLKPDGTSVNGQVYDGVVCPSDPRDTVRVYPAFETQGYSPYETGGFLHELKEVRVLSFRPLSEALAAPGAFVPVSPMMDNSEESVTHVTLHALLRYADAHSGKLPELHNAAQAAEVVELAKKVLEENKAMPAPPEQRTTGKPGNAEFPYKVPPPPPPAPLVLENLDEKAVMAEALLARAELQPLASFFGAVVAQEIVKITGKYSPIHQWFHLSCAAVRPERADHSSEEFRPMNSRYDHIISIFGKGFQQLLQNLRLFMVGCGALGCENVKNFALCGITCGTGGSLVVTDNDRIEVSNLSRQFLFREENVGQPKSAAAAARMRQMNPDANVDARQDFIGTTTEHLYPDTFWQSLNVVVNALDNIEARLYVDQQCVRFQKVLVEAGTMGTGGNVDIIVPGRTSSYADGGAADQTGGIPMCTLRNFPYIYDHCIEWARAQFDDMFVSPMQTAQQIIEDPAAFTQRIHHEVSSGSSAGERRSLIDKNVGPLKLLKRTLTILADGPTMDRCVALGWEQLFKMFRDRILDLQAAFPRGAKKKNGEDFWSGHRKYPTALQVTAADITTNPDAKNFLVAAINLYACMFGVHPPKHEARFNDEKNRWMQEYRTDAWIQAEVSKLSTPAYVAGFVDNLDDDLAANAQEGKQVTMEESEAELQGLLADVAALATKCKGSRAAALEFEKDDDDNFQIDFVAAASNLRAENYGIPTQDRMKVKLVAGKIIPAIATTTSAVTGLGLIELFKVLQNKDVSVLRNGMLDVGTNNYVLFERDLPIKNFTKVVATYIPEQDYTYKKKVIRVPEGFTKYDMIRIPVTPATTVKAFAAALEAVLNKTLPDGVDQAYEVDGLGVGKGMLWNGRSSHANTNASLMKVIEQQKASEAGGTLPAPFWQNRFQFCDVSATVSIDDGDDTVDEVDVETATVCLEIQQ
# [3] = target: AMP-activated protein kinase, AMPK (Homo sapiens) (UniProt P54646+O43741+P54619+Q9UGJ0+Q9Y478+Q13131+Q9UGI9); assay: AMP-dependent Kinase enzyme assay. An in vitro enzyme assay that detects ADP turnover that is directly proportional to AMPK activity. This uses naive AMPK that is activated during the assay with MK-8722; type: functional; settings: 30 µM
# [4] = target: Sialic acid-binding Ig-like lectin 9 (Homo sapiens) (UniProt Q9Y336); assay: Hs-Siglec9 ALPHAscreen SOP 20170721; settings: 10 µM
# Sialic acid-binding Ig-like lectin 9 (Homo sapiens), sequence (Q9Y336 whole entry): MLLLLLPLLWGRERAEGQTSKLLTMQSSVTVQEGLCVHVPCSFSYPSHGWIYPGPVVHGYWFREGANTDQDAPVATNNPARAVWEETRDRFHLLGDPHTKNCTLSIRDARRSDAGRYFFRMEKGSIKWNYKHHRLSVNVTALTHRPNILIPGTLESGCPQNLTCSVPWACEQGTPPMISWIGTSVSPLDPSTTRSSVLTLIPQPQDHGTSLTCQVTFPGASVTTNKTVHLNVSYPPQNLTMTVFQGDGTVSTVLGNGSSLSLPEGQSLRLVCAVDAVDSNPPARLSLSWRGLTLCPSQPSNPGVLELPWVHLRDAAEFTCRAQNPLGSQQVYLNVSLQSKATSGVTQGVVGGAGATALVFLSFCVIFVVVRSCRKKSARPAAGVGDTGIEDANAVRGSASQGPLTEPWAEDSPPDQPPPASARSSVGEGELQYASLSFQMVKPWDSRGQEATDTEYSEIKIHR
# [5] = system: Trypanosoma cruzi; assay: Trypanosoma cruzi phosphomannomutase and mannose-1-phosphate guanylyltransferase assay; type: functional; settings: 10 µM
# [6] = target: T2, Arginase-2, mitochondrial (Homo sapiens) (UniProt P78540); assay: in vitro enzyme assay to detect the production of urea directly proportional to the activity of Arginase II; type: functional; settings: 33.3 µM; further: in the data most compounds retested in dose-response had high values
# T2 sequence (whole entry): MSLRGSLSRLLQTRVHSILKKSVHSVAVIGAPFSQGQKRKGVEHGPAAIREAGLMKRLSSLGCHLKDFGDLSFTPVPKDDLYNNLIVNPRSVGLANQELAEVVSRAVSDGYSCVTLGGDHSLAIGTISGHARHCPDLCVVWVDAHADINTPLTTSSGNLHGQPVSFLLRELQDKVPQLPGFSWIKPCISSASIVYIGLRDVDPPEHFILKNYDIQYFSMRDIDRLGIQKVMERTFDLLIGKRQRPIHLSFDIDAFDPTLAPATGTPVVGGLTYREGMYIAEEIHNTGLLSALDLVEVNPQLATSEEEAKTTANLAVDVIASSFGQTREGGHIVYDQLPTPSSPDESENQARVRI
# [7] = target: T3, Proteasome subunit beta (Trypanosoma cruzi) (UniProt O96673); assay: Trypanosoma cruzi proteasome chymotrypsin-like activity (TcProtChymo) assay.; further: in the data most compounds retested in dose-response had high values; type: functional; settings: 9.37 µM
# T3 sequence (whole entry): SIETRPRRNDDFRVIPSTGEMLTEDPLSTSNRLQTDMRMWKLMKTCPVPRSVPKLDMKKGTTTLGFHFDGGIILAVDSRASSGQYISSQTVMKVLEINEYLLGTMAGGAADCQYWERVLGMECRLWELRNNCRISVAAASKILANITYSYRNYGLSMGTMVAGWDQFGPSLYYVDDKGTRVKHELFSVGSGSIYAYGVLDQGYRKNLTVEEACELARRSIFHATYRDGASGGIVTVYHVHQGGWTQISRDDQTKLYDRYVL
# [8] = species on record: Homo sapiens; assay: To identify inhibition of the IFN signalling (Jak-Stat) pathway via expression of an eGFP reporter gene under the control of an IFN-stimulated response element (ISRE) containing MxA promoter.; type: functional; settings: 30 µM
# [9] = target: T4, Tyrosyl-tRNA synthetase, putative (Trypanosoma cruzi (strain CL Brener)) (UniProt Q4DSP6); assay: Trypanosoma cruzi tyrosyl tRNA synthetase (TcYRS) _High Tyrosine SOP; type: functional; settings: 30 µM; further: in the data most compounds retested in dose-response had high values
# T4 sequence (whole entry): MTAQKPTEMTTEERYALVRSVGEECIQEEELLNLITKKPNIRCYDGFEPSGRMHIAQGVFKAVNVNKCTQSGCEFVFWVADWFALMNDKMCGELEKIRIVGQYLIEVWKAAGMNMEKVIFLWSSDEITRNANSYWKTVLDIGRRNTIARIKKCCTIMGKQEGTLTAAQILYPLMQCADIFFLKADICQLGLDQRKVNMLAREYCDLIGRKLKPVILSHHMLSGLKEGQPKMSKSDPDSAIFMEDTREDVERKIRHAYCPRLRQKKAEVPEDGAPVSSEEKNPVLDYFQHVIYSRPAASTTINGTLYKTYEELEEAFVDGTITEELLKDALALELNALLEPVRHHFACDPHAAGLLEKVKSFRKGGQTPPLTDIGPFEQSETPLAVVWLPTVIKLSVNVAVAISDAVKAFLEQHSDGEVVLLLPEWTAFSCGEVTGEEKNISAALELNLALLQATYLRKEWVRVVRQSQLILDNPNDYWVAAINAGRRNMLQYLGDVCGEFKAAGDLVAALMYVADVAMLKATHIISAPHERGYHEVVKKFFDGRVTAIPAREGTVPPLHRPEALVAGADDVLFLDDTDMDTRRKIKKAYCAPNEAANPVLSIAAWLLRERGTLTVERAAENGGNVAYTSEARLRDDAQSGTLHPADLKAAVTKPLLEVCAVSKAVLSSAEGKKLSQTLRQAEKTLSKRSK
# [10] = target: T4, Tyrosyl-tRNA synthetase, putative (Trypanosoma cruzi (strain CL Brener)); assay: Trypanosoma cruzi tyrosyl tRNA synthetase (TcYRS) SOP; type: functional; settings: 30 µM
# [11] = target: Chromo domain-containing protein 1 (Saccharomyces cerevisiae (strain ATCC 204508 / S288c) (Baker's yeast)) (UniProt P32657); assay: ScCHD-1 Enzyme Inhibition Assay; type: functional; settings: 30 µM; further: in the data most compounds retested in dose-response had high values
# Chromo domain-containing protein 1 (Saccharomyces cerevisiae (strain ATCC 204508 / S288c) (Baker's yeast)), sequence (P32657 whole entry, the tested form may be a part): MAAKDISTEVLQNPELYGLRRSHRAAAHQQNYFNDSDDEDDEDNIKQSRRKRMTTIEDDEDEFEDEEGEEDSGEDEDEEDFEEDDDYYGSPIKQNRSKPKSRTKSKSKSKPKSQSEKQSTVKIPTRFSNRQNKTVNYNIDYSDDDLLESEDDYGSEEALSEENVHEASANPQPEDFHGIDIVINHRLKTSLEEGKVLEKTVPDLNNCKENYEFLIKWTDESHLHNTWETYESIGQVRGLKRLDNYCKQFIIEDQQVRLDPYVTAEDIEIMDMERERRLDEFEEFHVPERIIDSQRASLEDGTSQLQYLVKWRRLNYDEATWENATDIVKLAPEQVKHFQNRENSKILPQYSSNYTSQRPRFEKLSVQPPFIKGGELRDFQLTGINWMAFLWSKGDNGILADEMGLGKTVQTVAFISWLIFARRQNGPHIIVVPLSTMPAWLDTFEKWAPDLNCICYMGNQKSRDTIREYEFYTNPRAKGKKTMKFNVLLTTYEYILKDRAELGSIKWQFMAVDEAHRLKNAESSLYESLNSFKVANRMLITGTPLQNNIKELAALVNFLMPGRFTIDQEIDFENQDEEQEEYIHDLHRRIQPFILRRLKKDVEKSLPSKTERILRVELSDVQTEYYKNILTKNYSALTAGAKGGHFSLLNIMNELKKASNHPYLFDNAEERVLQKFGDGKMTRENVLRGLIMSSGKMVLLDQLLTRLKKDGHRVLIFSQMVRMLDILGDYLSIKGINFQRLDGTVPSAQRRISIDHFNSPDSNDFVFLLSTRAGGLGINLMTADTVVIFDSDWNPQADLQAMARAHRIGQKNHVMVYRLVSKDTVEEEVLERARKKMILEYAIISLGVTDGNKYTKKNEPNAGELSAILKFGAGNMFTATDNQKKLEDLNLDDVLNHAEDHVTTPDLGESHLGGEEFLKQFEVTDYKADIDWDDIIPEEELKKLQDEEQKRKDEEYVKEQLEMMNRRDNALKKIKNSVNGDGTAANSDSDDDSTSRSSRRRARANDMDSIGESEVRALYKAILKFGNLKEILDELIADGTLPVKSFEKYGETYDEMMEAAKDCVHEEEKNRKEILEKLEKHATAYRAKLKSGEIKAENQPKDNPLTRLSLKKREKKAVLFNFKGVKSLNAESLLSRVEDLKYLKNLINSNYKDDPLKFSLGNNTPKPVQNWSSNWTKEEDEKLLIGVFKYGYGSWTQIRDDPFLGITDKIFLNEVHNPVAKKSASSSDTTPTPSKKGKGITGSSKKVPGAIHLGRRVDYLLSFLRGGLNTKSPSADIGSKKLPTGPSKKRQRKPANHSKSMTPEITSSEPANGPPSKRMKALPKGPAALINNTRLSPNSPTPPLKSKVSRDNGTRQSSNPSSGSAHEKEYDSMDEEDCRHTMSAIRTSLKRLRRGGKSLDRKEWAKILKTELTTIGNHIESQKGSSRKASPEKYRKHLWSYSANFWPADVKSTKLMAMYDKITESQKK
Structure (SMILES),Percent Effect [1] [%],Percent Effect [2] [%],Percent Effect [3] [%],Percent Effect [4] [%],Percent Effect [5] [%],Percent Effect [6] [%],Percent Effect [7] [%],Percent Effect [8] [%],Percent Effect [9] [%],Percent Effect [10] [%],Percent Effect [11] [%]
O=C(c1ccccc1OCC1CC1)N1CCCC(n2ccnc2)C1 (stereo not given),1.84,1.27,11.2,-0.0308,3.18,5.81,10.3,-14,2.08,7.59,-6.24
CSc1ncccc1C(=O)N1C[C@H]2CC[C@@H]1CN(c1ncccn1)C2,-4.71,7.79,4.3,12.7,1.87,-31.7,6.82,-0.196,7.53,11.1,-5.74
Cc1ccc(CN(Cc2cccnc2)C2CC(C)(C)NC(C)(C)C2)s1,-5.72,1.35,9.33,-0.663,-3.36,-5.8,10.1,13.4,2.15,-1.3,-9.11
O=C(c1ccc(F)c(F)c1)N1CCCC(Nc2ccc(F)cc2)C1 (stereo not given),-2.99,-2.7,-4.26,1.48,6.56,-2.86,2.59,19.7,6.88,7.32,-2.35
O=C(CCc1cc2n(n1)CCCN(C(=O)c1ccccn1)C2)NC1CC1,-2.88,4.17,-1.28,15.3,4.76,21.2,7.89,-15.2,4.21,5.13,-4.34
CNc1nc(C(=O)N2CCCC(c3nccn3CC3CCC3)C2)cs1 (stereo not given),-5.42,8.22,-0.395,-0.171,1.96,0.455,7.81,0.132,6.45,-22.5,-6.79
CN(Cc1cccc(Cl)c1)S(=O)(=O)N1CCOCC1,-3.38,10.5,6.62,-2.67,4.58,-5.92,23.9,-6.09,1.06,15.6,-2.59
COC(=O)N1CCc2ccc(NC(=O)c3cn(C)nn3)cc2C1,-6.1,10.4,2.87,5.76,2.07,-49.7,9.92,12.5,5.29,8.97,90.7
Cc1ccc(CNS(=O)(=O)CC2=NC(=O)n3cccc3C2=O)cc1,0.952,-9.33,7.77,4.14,-1.77,-4.4,7.21,-19.8,-2.12,0,2.54
Cn1ncc2c(=O)[nH]c(CN(Cc3ccco3)C3CCCC3)nc21,-5.65,23.4,-6.78,6.27,2.81,-1.42,14.7,6.82,2.91,24.4,-9.65
O=C1CC(c2ccc(C(=O)O)cc2)c2ncn(-c3ccccc3)c2N1 (stereo not given),-4.54,9.33,-172,-2.38,0.786,-8.63,19.2,2.29,9.52,7.69,-7.97
CCOc1cc(C)nc(N2CCN(C(=O)c3ccnn3C)CC2)n1,-1.84,5.41,-0.273,4.02,3.62,-3.51,4.67,2.75,3.96,18.3,-3.83
Cc1csc(N2CCCN(Cc3noc(C)n3)CC2)n1,-2.54,3.8,-4.18,0.549,2.36,-7.1,15.9,11.2,5.21,7.59,-16
COC(=O)c1cccc(C(=O)N2CCCCC2CCn2ccnc2C)c1 (stereo not given),-7.31,8,0.551,4.41,0.487,-0.521,25.5,13.4,3.83,11.1,-2.11
O=C(c1cscn1)N1CCC[C@]2(C[C@H](OCC3CC3)CO2)C1,-1.77,-2.67,6.38,4.3,5.91,0.233,3.08,2.38,4.25,1.28,1.14
COCc1nc(C(=O)N2CCCC2c2noc(C(C)C)n2)cs1 (stereo not given),-3.95,1.27,8.09,-0.11,-1.74,3.66,-0.343,3.65,3.12,5.06,11.7
c1ccc2sc(CN3CCCC3c3noc(C4CC4)n3)nc2c1 (stereo not given),-2.02,-13.5,-1.08,-2.6,-2.88,0.185,0,9.41,8.91,23.2,6.83
Cc1cc(NC(=O)C(c2cccc(F)c2)N2CCOCC2)ccn1 (stereo not given),-4.97,10.5,2.55,5.76,1.66,-9.47,10.6,3.19,2.13,7.79,-7.19
CC(C)c1nnc2n1CCN(C(=O)c1ccc(CN(C)C)cc1)C2,-3.27,-2.6,-13.6,-5.41,-2.84,1.47,12.5,22.6,0.952,-2.35,-18.4
O=C(CN1CCc2ccccc21)Nc1ccc(OC(F)F)cc1,-2,1.39,0.216,8.48,-2.23,0.883,21.1,8.31,0,-7.69,88.5
